PubChem BioAssay AID651550 (National Center for Advancing Translational Sciences (NCATS), 2012)
Hit rate of the full screen: of about 360,000 compounds, about 1,100 (0.31%) were called active. Cut-off read from the data, not from the text of the source: active = activity change below about -80%; inconclusive = mostly about -51% to -80%; inactive = weaker than that. For the sample, actives were picked, then their nearest neighbours and some compounds at random.

The compounds below were run against RAC-alpha serine/threonine-protein kinase (Homo sapiens) (UniProt P31749) (assay: HTS Assay for Inhibitors of Akt Phophorylation: Primary Screen). Settings: Neuro2A IGF-stimulated pAkt S473 HTRF, 20 min; at 50 µM, hits give low values.
Excerpt: The serine/threonine protein kinase Akt (protein kinase B) regulates various cellular processes, including cell survival, growth, proliferation, migration and differentiation. It has been well established that Akt is activated through two essential steps involving membrane translocation and phosphorylation. Cytosolic Akt is recruited to the plasma membrane via the interaction between the PH domain and membrane PIP3 produced by phosphoinositide-3 kinase (PI3K) upon growth factor receptor stimulation. The membrane-Akt interaction results in conformational changes of Akt, enabling its activation through phosphorylation at T308 in the kinase domain and at S473 in the C-terminal hydrophobic motif by PDK1 and mTOR-rictor complex (mTORC2), respectively. […] These findings indicate that S473 phosphorylation, as an important modulator of Akt activation, may be a valuable drug target for cell growth, survival, proliferation and differentiation. These inhibitors also may have significant therapeutic potential with fewer side effects, especially for the conditions involving hyperactive Akt signaling, such as cancer and Alzheimer's disease.
To this end, a miniaturized assay was developed to be screened against the Molecular Libraries Small Molecule Repository (MLSMR).
NIH Chemical Genomics Center [NCGC]
NIH Molecular Libraries Probe Centers Network [MLPCN]
Assay Submitter (PI): Hee-Yong Kim, National Institute on Alcohol Abuse and Alcoholism
3 uL of Neuro2A cell suspension in DMEM containing 0.5% FBS and […] antibiotics mix was plated in a white solid bottom tissue culture-treated 1536-well plate (Greiner Bio-One, Monroe, NC) at 4,500 cells per well and incubated overnight at 37 deg C. 23 nL/well of compound solutions in DMSO was added with Pintool transfer (Kalypsis, San Diego, CA) at single […] final concentration. Then, the cells were stimulated with 1.5 uL of IGF (6 nM final concentration) and incubated at 37 deg C for 20 min. The reaction was terminated by the addition of 1.5 uL blocking reagent mixed with lysis buffer (1:25 correspondingly) provided with HTRF(R) Phospho Akt (Ser473) kit (Cisbio US, Bedford, MA), with following incubation for 50 min at ambient temperature. The detection HTRF conjugates from the kit were prepared according to the protocol, pre-mixed 1:1 prior to dispensing, and 2 uL/well was added with BioRAPTR FRD dispenser (Beckman Coulter). The assay plates were incubated for 24 hours at ambient temperature, and the HTRF fluorescence was measured using Envision plate reader (PerkinElmer) with excitation at 330nm, emission at 615nm (Eu(3)-Cryptate donor signal) and 665nm (d2 acceptor signal). The ratio of […] was calculated for each well.
% is set by controls: 0 for no effect and ±100 for the full control effect.

Activity change, inactive:
Cc1ccc(Nc2nc(-c3ccc(O)cc3O)cs2)nc1
COc1cccc(-n2cc3c(c2-c2ccccc2)c(=O)n(C)c(=O)n3C)c1 -16.8%
O=C(CCCn1c(=O)oc2ccccc21)Nc1cccnc1 5.91%
Cc1noc(C)c1S(=O)(=O)N(CC(=O)NCc1ccc(Cl)cc1)c1ccc2c(c1)OCO2
CS(=O)(=O)N1CCN=C1SCc1ccc(F)cc1
Cc1ccc(C(=O)NC2CCN(C(=O)Nc3ccc(F)cc3)CC2)cc1
CC(NCCO)C(=O)C12CC3CC(CC(C3)C1)C2 (stereo unspecified)
Cc1cccc2cc(CN(Cc3nnnn3Cc3ccccc3)C3CCCC3)c(=O)[nH]c12
Cc1cccc(NC(=O)C2CCCN(C(=O)Nc3ccc(F)cc3)C2)c1C (stereo unspecified)
COc1ccc2ccccc2c1CNCc1ccccn1
Cc1onc(-c2ccccc2)c1C(=O)N=C(N)c1ccc(Cl)cc1
Cc1ccc(S(=O)(=O)N2C[C@H]3n4c(=O)ccc(=O)n4C[C@H](OC(=O)NC4CCCC4)[C@@]3(O)C2)cc1
CCOC(=O)C1C(C)C(C(C)(C)C)N(S(=O)(=O)c2ccc(C)cc2)C1c1ccccc1 (stereo unspecified)
COC(=O)C1(C(=O)OC)C[C@H](c2ccccc2)N(Cc2ccccc2OC)[C@@H]1c1ccccc1
CCN1C(=O)/C(=C\N2CCOCC2)SC1=S
COCCNC(=O)Cn1cc(C(=O)c2cccs2)c2ccccc21 -3.12%
O=C(C(Cc1ccccc1)n1cccc1)N1CCN(C2CCCCC2)CC1 (stereo unspecified)
CN1OC[C@@H]2CN[C@H](c3ccc(-c4ccccc4)cc3)C[C@@H]21
COc1ccccc1P(=O)(c1ccccc1)c1ccccc1NC(C)=O (stereo unspecified)
O=C(O)CSc1nnc(-c2ccc3c(c2)OCO3)n1-c1ccccc1
CCOC(=O)C=Cc1ccc(C(=O)OCC)[nH]1
COc1cc(OC)cc(/C(N)=N/O)c1
Cc1ccc(C)c(NC(=O)COC(=O)c2nn(C)c(=O)c3ccccc23)c1
NNC(=O)CSc1nnc(-c2ccccc2)n1-c1ccccc1
Cc1cccc(C)c1NC(=O)C(c1ccc(C(F)(F)F)cc1)n1c(=O)c(-c2ccco2)nc2ccccc21 (stereo unspecified)
Cc1ccnc(NC(=O)CCC(=O)N(CC(=O)NCc2ccccc2)Cc2ccco2)c1
COc1cc2ccccc2cc1C(=O)Nc1ccccc1C
O=C(C(=O)N1CCC(c2ccccc2)CC1)c1ccccc1
COC(=O)[C@@]12C[C@@H](CC(=O)NCCCCc3ccccc3)C(=O)N(Cc3ccccc3)C1=CCC(C)(C)C2
COC(=O)c1c(C)[nH]c(C(=O)/C=C/c2ccc(Cl)cc2)c1C
CCCCC[C@H](C)N1C[C@@H](COCc2ccccc2)Oc2cc(N3CC[C@@H](N(C)C)C3)ccc2S1(=O)=O
Nc1nc2ncccn2c1-c1ccccc1
Cc1cccc(C)c1NC(=O)C(c1cccc2ccccc12)n1c(=O)c(-c2ccco2)nc2ccccc21 (stereo unspecified)
O=C(O)Cc1csc(-c2cccc(Oc3ccccc3)c2)n1
CO[C@@H]1CN(C)C(=O)c2cc(NC(=O)C3CC3)ccc2OC[C@H](C)N(C(=O)CN2CCOCC2)C[C@@H]1C
CC(C)(Oc1ccc(Cl)cc1)C(=O)OCC(=O)NCCc1ccc(S(N)(=O)=O)cc1
COC(=O)C1=CN(c2c(C)cc(C)cc2C)C(N)=C(C#N)C1c1cccc(F)c1 (stereo unspecified)
O=C(c1c(F)cccc1Cl)N1CCN(c2ccccn2)CC1
CC1(C(=O)O)CCCN(C(=O)/C=C/c2ccccc2)C1 (stereo unspecified)
c1ccc(COc2nsnc2N2CCOCC2)cc1
COc1ccc(-c2nc3ccccc3n2CCC(C)C)cc1OC -7.53%
CCOC(=O)CN(C(=O)CN1CCOCC1)c1ccc(Br)cc1 1.02%
CC(=O)c1c(C)[nH]c(C(=O)N2CCN(S(=O)(=O)c3ccc(F)c(F)c3)CC2)c1C
COC(=O)[C@]12CCCCC=C1N(Cc1ccc3c(c1)OCO3)C(=O)[C@H](CC(=O)NCc1cccs1)C2
COc1ccc(C2/C(=C(/O)c3ccc(OC(C)C)cc3)C(=O)C(=O)N2CCCN2CCOCC2)cc1 (stereo unspecified)
Cc1cccc(OCc2nnc(SCc3nc4cc(C(F)(F)F)ccc4c(=O)[nH]3)o2)c1 -3.13%
NS(=O)(=O)c1ccc(NC(=S)NC(=O)c2cccnc2)cc1
O=C(C(=O)N1CCN(c2ccccc2)CC1)c1ccc2c(c1)OCO2
N#Cc1nc(Cc2cccc3ccccc23)oc1NCc1ccc2c(c1)OCO2 -4.85%
CCC(c1nnnn1Cc1ccco1)N(CCc1ccccc1)Cc1cc2cccc(C)c2[nH]c1=O (stereo unspecified) -20.5%
COc1cc(OC)c(NS(=O)(=O)c2cn(C)cn2)cc1Cl
C=CCNC(=O)CCCOc1cccc(C)c1 3.56%
COc1ccc(OC)c(NC(=O)Cc2cccs2)c1
NS(=O)(=O)c1ccc(CCNC(=O)NC2CCCCC2)cc1
CCc1cccc(NC(=S)N(CCN(C)C)C2CCN(C(C)C)CC2)c1
Cc1ccc(C(=O)Nc2c(-c3ccccc3)[nH][nH]c2=O)cc1
Cc1cc(OCCOc2cccc3cccnc23)c(C)cc1Cl
C=CCC1(C(=O)N(C)Cc2ccccc2)CCN(C(=O)OC(C)(C)C)CC1
COc1ccc(C2CC(=O)Nc3sc(=N)c4c(N)c(C#N)c(N)nc4c32)cc1OC (stereo unspecified)
COc1ccc(N2C(=O)CCC(C(=O)N(C)C3CCCCC3)C2c2ccc(OC)c(OC)c2)cc1 (stereo unspecified)
Cc1cccc(C)c1NC(=O)C(c1cccc(F)c1)N1CCN(C)CC1 (stereo unspecified)
C=CCNc1nc(C)nc(OC)n1
COc1ccc(C(=O)C(OP(=O)(OC)OC)c2ccccc2OC)cc1 (stereo unspecified)
CCOC(=O)[C@]12CCCC=C1N(CCC1=CCCCC1)C(=O)[C@H](CC(=O)N1CCN(C(=O)c3ccco3)CC1)C2
O=C(COC(=O)c1cc2c(s1)CCCC2)NCc1ccccc1Cl
CCC(C)CN1C(=O)CN(S(C)(=O)=O)CC1(C)C(=O)Nc1ccc2c(c1)OCCO2 (stereo unspecified)
Cc1ccc2c(c1)N(CC(=O)N(Cc1ccccn1)Cc1ccco1)C(=O)C(C(C)C)O2 (stereo unspecified) 1.92%
CC(C)c1cc(Cn2c3ccccc3c(=O)n2C(C)Cn2cc(C3CC3)nn2)on1 (stereo unspecified)
COc1ccc(C(C(=O)Nc2c(C)cccc2C)N2CCN(c3ccc(C)cc3)CC2)cc1 (stereo unspecified)
COCCNC(=O)C1C(=O)Nc2ccccc2C(=O)N1c1ccc2c(c1)OCCO2 (stereo unspecified)
NC(=O)c1c(NC(=O)CSc2nnc(-c3ccco3)n2N)sc2c1CCCC2
O=C(NCc1ccccc1)[C@H]1C[C@@H]1[C@H](NP(=O)(c1ccccc1)c1ccccc1)c1ccccc1
CCOC(=O)[C@]12CCCC=C1N(CCC1=CCCCC1)C(=O)[C@H](CC(=O)NCCCOC)C2
COC(=O)[C@@]12C[C@@H](CC(=O)N3CCC(c4ccccc4)CC3)C(=O)N(Cc3ccccc3)C1=CCC(C)(C)C2
COc1ccc(-n2ncc3c(SCC(=O)NNC(C)=O)ncnc32)cc1
Cc1cccc(C(=O)Nc2ccc(Oc3cnccn3)cc2)c1
O=C(NC1CCCCC1)C(c1cc2ccccc2o1)n1c(=O)c(-c2ccco2)nc2ccccc21 (stereo unspecified)
CCCCCc1c(Cc2ccccc2)ncn1CCc1ccccc1OC
Cc1cc(C)cc(NS(=O)(=O)c2ccc(Oc3ncc(C(F)(F)F)cc3Cl)cc2)c1 -13.6%
COCc1cc(C)nc(SCC(=O)Nc2cccc(C)c2)c1C#N
N#Cc1nc(COc2ccc(Cl)cc2)oc1N1CCCC1

Activity change, active:
Cc1nc2cc(NC(=O)CSc3nc4c(C)cccc4cc3C#N)ccc2s1 -95.1%
CC(C)(C)n1c(=O)[nH]c2c(c1=O)CCC2 -114%
Cc1ccc2c(c1)N(C(=O)CCC(=O)N1CCc3ccccc3C1)CCO2 -105%
Cc1cccc(NC(=O)CSC(N)=O)c1C -113%
CCn1cc(C(=O)NCC2CCCO2)c(=O)c2cc(S(=O)(=O)N3CCCCC3)ccc21 (stereo unspecified) -109%
COc1c(Br)cc2c(C)c(C(=O)N3CCOCC3)oc2c1Br -114%
COc1ccc(-n2ncc3c(N4CCc5ccccc54)ncnc32)cc1 -95.4%
O=C(O)CCSc1nnc(-c2ccccc2)n1-c1ccccc1 -109%
Cc1cccc(C(=O)Nc2ccc(C(=O)/C=C/c3cccs3)cc2)c1 -121%
c1ccc(Nc2nc(-c3ccncc3)cs2)nc1 -89.8%
NC(=NC(=O)c1ccccc1)C1=C(O)CCC1=O -110%
Cc1ccc(-c2c3c(=O)n(C)c(=O)n(C)c3cn2-n2cnnc2)cc1 -111%
CC1=NN(C(C)C)C(=O)C1 -118%
COCCn1c(-c2ccc(OC)c(OC)c2)nc2ccccc21 -119%
Cc1c(Br)c([N+](=O)[O-])nn1C(C)C(=O)Nc1nccs1 (stereo unspecified) -109%
COc1cccc(N(CC(=O)N2CCc3ccccc3C2)S(C)(=O)=O)c1 -106%
C=CCNc1nnc(C)c2ccccc12 -110%
N#Cc1nc(Cc2ccccc2)oc1NCCc1ccccc1 -105%
N#Cc1c(N)nc2c3c(sc(=N)c2c1N)NC(=O)CC3c1ccccc1Cl (stereo unspecified) -87.7%
O=C(Cn1cc(C(=O)c2cccs2)c2ccccc21)NCc1cccs1 -110%
